Our source for the inhibition values is ChEMBL document CHEMBL3433997, “St. Jude Leishmania screening dataset” (2016).

The first experiment deals with Solute carrier family 2, facilitated glucose transporter member 1 (Homo sapiens) (UniProt P11166). Put plainly: ST_JUDE_LEISH: Cytotoxicity at 2uM final concentration against transgenic Leishmania Mexicana promastigotes LmGLUT1 that are glucose transport deficient and complemented with the human glucose transporter GLUT1. Activity is measured by DNA content using SYBR green in vitro. Type of experiment: functional.
Chain of Solute carrier family 2, facilitated glucose transporter member 1 (Homo sapiens) (P11166 whole entry): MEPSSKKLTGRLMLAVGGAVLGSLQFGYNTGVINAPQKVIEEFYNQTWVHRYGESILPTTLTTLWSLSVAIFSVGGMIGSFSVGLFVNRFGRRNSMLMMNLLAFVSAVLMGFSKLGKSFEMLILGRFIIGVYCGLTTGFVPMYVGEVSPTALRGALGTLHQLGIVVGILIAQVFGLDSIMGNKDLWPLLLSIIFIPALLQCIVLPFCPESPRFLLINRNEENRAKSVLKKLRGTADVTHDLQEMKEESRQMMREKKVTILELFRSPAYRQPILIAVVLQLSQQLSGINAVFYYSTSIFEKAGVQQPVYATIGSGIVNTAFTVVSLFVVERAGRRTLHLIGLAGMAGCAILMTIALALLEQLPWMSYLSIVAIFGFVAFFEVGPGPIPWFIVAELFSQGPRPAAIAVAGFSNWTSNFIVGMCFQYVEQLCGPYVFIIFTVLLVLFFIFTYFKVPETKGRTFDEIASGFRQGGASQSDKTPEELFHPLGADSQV
Regarding `CC(O)C1CCCCN1C(=O)c1cccc(-c2ccc(-c3nc4cc(F)ccc4[nH]3)cc2)c1` (stereo not given), the inhibition was determined as 2.72%.

On to `NC1CCCN(Cc2ccc(-c3ccc(-c4nc5cc(F)ccc5[nH]4)s3)cc2)C1` (stereo not given), for which the inhibition was 2.77%.

For the compound `Cc1ccccc1-c1nc2c(CN3CCC(O)(c4ccccc4)CC3)c(O)ccc2[nH]1`, the inhibition was determined as 11.5%.

Take `Cc1[nH]c2ccc(-c3ccccc3)cc2c(=O)c1Br`: the inhibition came to 1.91%.

Take `CCCOc1ccc(NC(=O)c2cccs2)cc1Cl`: the inhibition was found to be 10%.

For `O=C(Nc1ccc(-c2nc3ccccc3[nH]2)cc1)C1CCCN(C2CCC2)C1` (stereo not given), the inhibition stood at 19.8%.

In the case of `CC(=O)c1ccc2cc(C(=O)NC3CCC(CCN4CCc5ccc(-c6noc(C)n6)cc5CC4)CC3)[nH]c2c1` (stereo not given), the inhibition is -0.19%.

In the case of `Cc1nc(C)c(-c2ccc(Oc3cc(Cl)cc(Cl)c3)cc2)c(O)c1Br`, the inhibition amounted to 1.01%.

Regarding `O=C(/C=C/c1cccc2ccccc12)NCCCCCN1CCC(c2c[nH]c3ccccc23)CC1`, the inhibition amounted to 0.55%.

`N#Cc1cccc(CN2CCCN(c3ccc(NC(=O)c4cccs4)cc3)CC2)c1`: the inhibition came to 4.81%.

For the compound `CC(C)(C)C/C=C\c1ccc(C(=O)NCC2CC2)cc1`, the inhibition came out at 6.73%.

Turning to `Cc1ccc(Cn2nc(Cl)c(N3CCNCC3)cc2=O)cc1NC(=O)Nc1ccc(-c2ccccc2)cc1`, the inhibition stood at 1.36%.

For the compound `CC(=O)Nc1cc(C(=O)Nc2cccc(-c3csc(-c4nc5ccccc5[nH]4)c3)c2)ccc1C`, the inhibition came to 10.5%.

Regarding `CCC(CC)(Cc1ccccc1)NC(=O)[C@H](CC(C)C)Nc1ccc(C#N)c2ccccc12`, the inhibition was 13.3%.

Turning to `Nc1c2c(nc3ccc(C(=O)Nc4ccc(Br)cc4)cc13)CCCC2`, the inhibition came out at 5.71%.

For the compound `CON(C)C(=O)[C@@H](CCCCNC(=O)OCc1ccccc1)NC(=O)OC(C)(C)C`, the inhibition was -0.81%.

`N#Cc1ccccc1Sc1ccccc1C(=O)Nc1ccc2ccccc2n1`: the inhibition was 7.84%.

On to `CC(C(=O)N1CCCC1)N1CCN(S(=O)(=O)c2ccc(C(C)(C)C)cc2)CC1` (stereo not given), for which the inhibition was -0.57%.

`CN(C)CC(=O)Nc1cccc(Nc2nccc(NCC(O)c3ccccc3)n2)c1` (stereo not given): the inhibition is 1.36%.

Take `COC(=O)c1cccc(CNCc2cccc(-c3ccc(-c4nc5ccccc5[nH]4)s3)c2)c1`: the inhibition was found to be 0.25%.

For `CCNc1cc(C(=O)N[C@@H](Cc2ccccc2)[C@H](O)CNCC(C)C)cc(N2CCCC2=O)c1`, the inhibition was found to be 2.24%.

With `CCn1c(-c2nonc2N)nc2c(-c3cccc(NC(=O)Nc4ccc5c(c4)CCC5)c3)ncc(OCCCN)c21`, the inhibition came out at 2.61%.

As to `Cc1ccccc1C1CCN(C2CCC(NC(=O)/C=C/c3cccc(Cl)c3)CC2)CC1` (stereo not given), the inhibition was -2.09%.

As to `CCOc1ccc(C2CCN(CCCCNC(=O)c3ccc(NC(=O)c4ccc(Cl)cc4)cc3)CC2)c(CC)c1`, the inhibition was found to be 0.2%.

As to `Cc1c(CNCCCNc2nc3ccncc3[nH]2)sc(Br)c1Br`, the inhibition came out at 6.56%.

For the compound `CCCCCCN1CCN(Cc2cccc(NC(=O)c3cccc(OCC)c3)c2)CC1`, the inhibition stood at 13.6%.

On to `Oc1ccc(-c2nc(-c3ccc4oc5ccc(-c6[nH]c(-c7ccc(O)cc7)nc6-c6ccccc6)cc5c4c3)c(-c3ccccc3)[nH]2)cc1`, for which the inhibition is -2.06%.

Consider `CC(C)COc1ccc(C(O)C(CN2CCCCC2)c2ccccc2)cc1` (stereo not given), for which the inhibition was 5.44%.

As to `COc1ccc(-n2ccnc2SCC(=O)Nc2cccc(C(F)(F)F)c2)c(OC)c1`, the inhibition was determined as 0.63%.

As to `CN(C)CCNCc1ccc(-c2ccc(-c3nc4cc(F)ccc4[nH]3)cc2)cc1`, the inhibition was determined as 9.57%.

For the compound `COc1cccc(CNC[C@@H](O)[C@H](Cc2ccccc2)NC(=O)c2cc(NC(C)C)cc(N3CCCCS3(=O)=O)c2)c1`, the inhibition was -0.22%.

Take `O=C(Nc1ccc(C(=O)Oc2cccc3ccccc23)cc1)N[C@@H](Cc1ccc(O)cc1)C(=O)NC1CCN(Cc2ccc(O)cc2)C1` (stereo not given in full): the inhibition was 20.6%.

For the compound `CN1CCN(CCCN(Cc2cccc(-c3ccc(CNC4CCCC4)cc3)c2)C(=O)CCC2CCCC2)CC1`, the inhibition worked out at 17.4%.

`O=C(Nc1cccc(-c2nn3ccccc3c2-c2ccnc(Nc3ccc(-c4cc[nH]n4)cc3)n2)c1)c1c(F)cccc1F`: the inhibition amounted to 6.17%.

On to `Cc1ccc2nc(C)cc(NC(=O)Nc3ccc(N(C)C)cc3)c2c1`, for which the inhibition turned out to be 7.58%.

As to `O=C(Nc1cccc(CN2CCN(C(=O)c3cccc(F)c3)CC2)c1)c1ccco1`, the inhibition was 2.27%.

For the compound `Cc1nnc(-c2ccc3ccccc3c2)c2cn(-c3cccc([N+](=O)[O-])c3)nc12`, the inhibition came out at 5.1%.

Take `NS(=O)(=O)NCCCN1CCN(c2ccccc2)CC1`: the inhibition worked out at 1.95%.

With `O=C(O)CCc1ccc(-c2c[nH]c3ncc(-c4ccc5ncccc5c4)cc23)cc1`, the inhibition worked out at 10.2%.

On to `COc1ccc(OC)c(NC(=O)C2c3ccccc3C(=O)N(CC(C)C)C2c2cccs2)c1` (stereo not given), for which the inhibition was -1.99%.

In the next experiment the target is Hexose transporter 1 (Plasmodium falciparum) (UniProt O97467). As to the kind of experiment: ST_JUDE_LEISH: Cytotoxicity at 2uM final concentration against transgenic Leishmania Mexicana promastigotes LmPfHT that are glucose transport deficient and complemented with the Plasmodium falciparum hexose transporter. Activity is measured by DNA content using SYBR green in vitro. Format: functional.
As for `CC(O)C1CCCCN1C(=O)c1cccc(-c2ccc(-c3nc4cc(F)ccc4[nH]3)cc2)c1` (stereo not given), the inhibition is 5.12%.

In the case of `NC1CCCN(Cc2ccc(-c3ccc(-c4nc5cc(F)ccc5[nH]4)s3)cc2)C1` (stereo not given), the inhibition was determined as 3.22%.

Regarding `Cc1ccccc1-c1nc2c(CN3CCC(O)(c4ccccc4)CC3)c(O)ccc2[nH]1`, the inhibition was found to be 8.82%.

For the compound `Cc1[nH]c2ccc(-c3ccccc3)cc2c(=O)c1Br`, the inhibition is 4.13%.

Consider `CCCOc1ccc(NC(=O)c2cccs2)cc1Cl`, for which the inhibition was 8.57%.

For the compound `O=C(Nc1ccc(-c2nc3ccccc3[nH]2)cc1)C1CCCN(C2CCC2)C1` (stereo not given), the inhibition was determined as 14.7%.

On to `CC(=O)c1ccc2cc(C(=O)NC3CCC(CCN4CCc5ccc(-c6noc(C)n6)cc5CC4)CC3)[nH]c2c1` (stereo not given), for which the inhibition is -0.01%.

With `Cc1nc(C)c(-c2ccc(Oc3cc(Cl)cc(Cl)c3)cc2)c(O)c1Br`, the inhibition stood at 2.38%.

As to `O=C(/C=C/c1cccc2ccccc12)NCCCCCN1CCC(c2c[nH]c3ccccc23)CC1`, the inhibition was determined as 1.35%.

As to `N#Cc1cccc(CN2CCCN(c3ccc(NC(=O)c4cccs4)cc3)CC2)c1`, the inhibition is 4.44%.

For the compound `CC(C)(C)C/C=C\c1ccc(C(=O)NCC2CC2)cc1`, the inhibition came to 9.04%.

Regarding `Cc1ccc(Cn2nc(Cl)c(N3CCNCC3)cc2=O)cc1NC(=O)Nc1ccc(-c2ccccc2)cc1`, the inhibition was 5.15%.

Turning to `CC(=O)Nc1cc(C(=O)Nc2cccc(-c3csc(-c4nc5ccccc5[nH]4)c3)c2)ccc1C`, the inhibition was found to be 9.84%.

Take `CCC(CC)(Cc1ccccc1)NC(=O)[C@H](CC(C)C)Nc1ccc(C#N)c2ccccc12`: the inhibition is 10.4%.

In the case of `Nc1c2c(nc3ccc(C(=O)Nc4ccc(Br)cc4)cc13)CCCC2`, the inhibition was found to be 6.08%.

Turning to `CON(C)C(=O)[C@@H](CCCCNC(=O)OCc1ccccc1)NC(=O)OC(C)(C)C`, the inhibition is -1.84%.

For the compound `N#Cc1ccccc1Sc1ccccc1C(=O)Nc1ccc2ccccc2n1`, the inhibition was 11.5%.

For the compound `CC(C(=O)N1CCCC1)N1CCN(S(=O)(=O)c2ccc(C(C)(C)C)cc2)CC1` (stereo not given), the inhibition stood at 0.46%.

Take `CN(C)CC(=O)Nc1cccc(Nc2nccc(NCC(O)c3ccccc3)n2)c1` (stereo not given): the inhibition worked out at 0.33%.

As for `COC(=O)c1cccc(CNCc2cccc(-c3ccc(-c4nc5ccccc5[nH]4)s3)c2)c1`, the inhibition is 2.5%.

For `CCNc1cc(C(=O)N[C@@H](Cc2ccccc2)[C@H](O)CNCC(C)C)cc(N2CCCC2=O)c1`, the inhibition is 1.42%.

Consider `CCn1c(-c2nonc2N)nc2c(-c3cccc(NC(=O)Nc4ccc5c(c4)CCC5)c3)ncc(OCCCN)c21`, for which the inhibition came out at 3.19%.

On to `Cc1ccccc1C1CCN(C2CCC(NC(=O)/C=C/c3cccc(Cl)c3)CC2)CC1` (stereo not given), for which the inhibition was -2.1%.

Regarding `CCOc1ccc(C2CCN(CCCCNC(=O)c3ccc(NC(=O)c4ccc(Cl)cc4)cc3)CC2)c(CC)c1`, the inhibition is -0.09%.

With `Cc1c(CNCCCNc2nc3ccncc3[nH]2)sc(Br)c1Br`, the inhibition is -2.83%.

As for `CCCCCCN1CCN(Cc2cccc(NC(=O)c3cccc(OCC)c3)c2)CC1`, the inhibition turned out to be 13.5%.

Regarding `Oc1ccc(-c2nc(-c3ccc4oc5ccc(-c6[nH]c(-c7ccc(O)cc7)nc6-c6ccccc6)cc5c4c3)c(-c3ccccc3)[nH]2)cc1`, the inhibition was -1.28%.

Take `CC(C)COc1ccc(C(O)C(CN2CCCCC2)c2ccccc2)cc1` (stereo not given): the inhibition amounted to 1.93%.

For `COc1ccc(-n2ccnc2SCC(=O)Nc2cccc(C(F)(F)F)c2)c(OC)c1`, the inhibition turned out to be 0.74%.

Regarding `CN(C)CCNCc1ccc(-c2ccc(-c3nc4cc(F)ccc4[nH]3)cc2)cc1`, the inhibition is 7.88%.

Take `COc1cccc(CNC[C@@H](O)[C@H](Cc2ccccc2)NC(=O)c2cc(NC(C)C)cc(N3CCCCS3(=O)=O)c2)c1`: the inhibition worked out at 1.05%.

Regarding `O=C(Nc1ccc(C(=O)Oc2cccc3ccccc23)cc1)N[C@@H](Cc1ccc(O)cc1)C(=O)NC1CCN(Cc2ccc(O)cc2)C1` (stereo not given in full), the inhibition worked out at 17.7%.

For the compound `CN1CCN(CCCN(Cc2cccc(-c3ccc(CNC4CCCC4)cc3)c2)C(=O)CCC2CCCC2)CC1`, the inhibition was 8.03%.

For `O=C(Nc1cccc(-c2nn3ccccc3c2-c2ccnc(Nc3ccc(-c4cc[nH]n4)cc3)n2)c1)c1c(F)cccc1F`, the inhibition came to 10.3%.

For `Cc1ccc2nc(C)cc(NC(=O)Nc3ccc(N(C)C)cc3)c2c1`, the inhibition was determined as 5.69%.

Turning to `O=C(Nc1cccc(CN2CCN(C(=O)c3cccc(F)c3)CC2)c1)c1ccco1`, the inhibition came out at 2.31%.

On to `Cc1nnc(-c2ccc3ccccc3c2)c2cn(-c3cccc([N+](=O)[O-])c3)nc12`, for which the inhibition is 3.95%.

Turning to `NS(=O)(=O)NCCCN1CCN(c2ccccc2)CC1`, the inhibition turned out to be 1.37%.

In the case of `O=C(O)CCc1ccc(-c2c[nH]c3ncc(-c4ccc5ncccc5c4)cc23)cc1`, the inhibition turned out to be 8.63%.

Turning to `COc1ccc(OC)c(NC(=O)C2c3ccccc3C(=O)N(CC(C)C)C2c2cccs2)c1` (stereo not given), the inhibition was -2.35%.

As a reminder, the inhibition is the drop in the measured response relative to a control, in per cent.
